The target in experiment [1] is Progesterone receptor (Homo sapiens) (UniProt P06401). Kind of experiment: qHTS assay to identify small molecule agonists of the progesterone receptor (PR) signaling pathway (AID 1346784; calls by dose curve; also: nearly all actives have a fitted effect of over 30% in size). The procedure, abridged: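 Beta-lactamase reporter read-out: after 16 hr compound treatment at 37C and a further 2 hr at room temperature with LiveBLAzer B/G FRET substrate, fluorescence was measured in PR-UAS-bla HEK 293T cells grown in 2% charcoal-stripped serum.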
A general note: Quantitative high-throughput screening tests each substance at several concentrations.

Experiment [2] shares this target. The experiment in a line: qHTS assay to identify small molecule antagonists of the progesterone receptor (PR) signaling pathway (AID 1346795; active = well fitted inhibition curve with a large enough effect in the signal ratio in the repeat runs, not every such curve was filed as active; the % refers to the signal ratio; also: potency is read from the fitted curve at half-maximal effect). The method in brief: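 Read-out is fluorescence from the LiveBLAzer B/G FRET substrate, cleaved by a UAS-controlled beta-lactamase in PR-UAS-bla HEK293T cells after 16 hr exposure to compound plus 1 nM promegestone (final), followed by 2 hr at room temperature.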

The nature of experiment [3]: qHTS assay to identify small molecule antagonists of the progesterone receptor (PR) signaling pathway - cell viability counter screen (AID 1346798). Also: nearly all actives have a fitted effect of over 50% in size. Also: potency is read from the fitted curve at half-maximal effect. The procedure, abridged:
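HEK293T PR-UAS-bla, 2% charcoal-stripped FBS; 4 hr pre-plate; cpd + R5020, 16 h 37C; LiveBLAzer read first; then CellTiter-Glo 30 min RT, luminescence.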

Experiment [4] is described as follows: qHTS assay to identify small molecule agonists of the progesterone receptor (PR) signaling pathway - cell viability counter screen (AID 1346799; calls by dose curve; also: nearly all actives have a fitted effect of over 45% in size; also: potency is read from the fitted curve at half-maximal effect). The procedure, abridged: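 Luminescence from CellTiter-Glo, added after the beta-lactamase FRET read in the same wells, gave cytotoxicity in PR-UAS-bla HEK293T cells treated with compounds for 16 hr at 37C.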
The nature of experiment [5]: qHTS assay to identify small molecule antagonists of the TGF-beta/Smad signaling pathway - cell viability counter screen (AID 1346824). Also: nearly all actives have a fitted effect of over 50% in size. The procedure, abridged:
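SBE-bla HEK 293T cells were plated overnight at 37 C, then given compounds in DMSO plus TGF-beta1 (added as 0.25 ng/mL solution) for 5 hr. After the bla read, CellTiter-Glo was added to the same wells and luminescence read after 30 min at room temperature.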

The nature of experiment [6]: qHTS assay to identify small molecule agonists of the TGF-beta/Smad signaling pathway - cell viability counter screen (AID 1346829). Also: nearly all actives have a fitted effect of over 45% in size. Also: potency is read from the fitted curve at half-maximal effect. The method in brief:
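Luminescence from CellTiter-Glo, read after a 30 min room-temperature incubation, gives cell viability of SBE-bla HEK 293T cells treated 5 hr with compounds at 37 C.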

Experiment [7] in a line: qHTS assay to identify small molecule agonists of the TGF-beta/Smad signaling pathway (AID 1346859; active = well fitted activation curve with a large enough effect in the signal ratio in the repeat runs, not every such curve was filed as active; the % refers to the signal ratio; also: series mostly up to about 77 µM). The method in brief: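 SBE-bla HEK 293T, 4,000 cells/well, plated o/n; cpd in DMSO, 5 hr, 37 C/5% CO2; B/G FRET substrate 2 hr RT; ex 405, em 460/530 nm.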
Experiment [8] deals with Thyrotropin-releasing hormone receptor (Homo sapiens) (UniProt P34981). Kind of experiment: qHTS assay to identify small molecule antagonists of the thyrotropin-releasing hormone receptor (TRHR) signaling pathway (AID 1346877; active = well fitted inhibition curve with a large enough effect in the repeat runs, not every such curve was filed as active; also: series mostly up to about 51 µM). The procedure, abridged:
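Human TRHR in HEK293 cells; inhibition of the intracellular calcium rise triggered by 1 nM TRH was followed by fluorescence over 3 min. Compounds were run at 15 concentrations, three replicates each.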

The target is the same in experiment [9]. Kind of experiment: qHTS assay to identify small molecule agonists of the thyrotropin-releasing hormone receptor (TRHR) signaling pathway (AID 1346891; calls by dose curve; also: series mostly up to about 58 µM). The procedure, abridged:
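Intracellular calcium rise, read as fluorescence every second for 3 min, served as the agonist signal in dye-loaded HEK293 cells expressing TRHR; each compound ran at 15 concentrations in triplicate.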

Experiment [10] in a line: Human pregnane X receptor (PXR) small molecule agonists, qHTS cell viability counter screen (AID 1346977). Also: nearly all actives have a fitted effect of over 50% in size. Also: potency is read from the fitted curve at half-maximal effect. The method in brief:
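PXR-Luc HepG2, 2,000 cells/well, 5% charcoal-stripped FBS; 5hr settle; cpd 24hr, 37C/5% CO2; CellTiter-Fluor at 23hr, read 1hr later (fluorescence).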

The record followed here is PubChem BioAssay (Tox21).

“And” between values parts separate entries of the source, which are not always exact repeats. Identical values can stand only once. Results filed as inconclusive are left out. Some compounds were tested as several samples or in several runs, with calls that do not always agree. The source made the active and inactive calls. Unless noted, calls follow the shape of the dose curve; as a rule, active = well fitted curve in the direction sought with a large enough effect in the repeat runs; inconclusive = weak or mixed curves; inactive = no such curve, though single readings can be large; an effect the other way counts as inactive or inconclusive.

Sequence of Progesterone receptor (Homo sapiens) (P06401 whole entry, looked up): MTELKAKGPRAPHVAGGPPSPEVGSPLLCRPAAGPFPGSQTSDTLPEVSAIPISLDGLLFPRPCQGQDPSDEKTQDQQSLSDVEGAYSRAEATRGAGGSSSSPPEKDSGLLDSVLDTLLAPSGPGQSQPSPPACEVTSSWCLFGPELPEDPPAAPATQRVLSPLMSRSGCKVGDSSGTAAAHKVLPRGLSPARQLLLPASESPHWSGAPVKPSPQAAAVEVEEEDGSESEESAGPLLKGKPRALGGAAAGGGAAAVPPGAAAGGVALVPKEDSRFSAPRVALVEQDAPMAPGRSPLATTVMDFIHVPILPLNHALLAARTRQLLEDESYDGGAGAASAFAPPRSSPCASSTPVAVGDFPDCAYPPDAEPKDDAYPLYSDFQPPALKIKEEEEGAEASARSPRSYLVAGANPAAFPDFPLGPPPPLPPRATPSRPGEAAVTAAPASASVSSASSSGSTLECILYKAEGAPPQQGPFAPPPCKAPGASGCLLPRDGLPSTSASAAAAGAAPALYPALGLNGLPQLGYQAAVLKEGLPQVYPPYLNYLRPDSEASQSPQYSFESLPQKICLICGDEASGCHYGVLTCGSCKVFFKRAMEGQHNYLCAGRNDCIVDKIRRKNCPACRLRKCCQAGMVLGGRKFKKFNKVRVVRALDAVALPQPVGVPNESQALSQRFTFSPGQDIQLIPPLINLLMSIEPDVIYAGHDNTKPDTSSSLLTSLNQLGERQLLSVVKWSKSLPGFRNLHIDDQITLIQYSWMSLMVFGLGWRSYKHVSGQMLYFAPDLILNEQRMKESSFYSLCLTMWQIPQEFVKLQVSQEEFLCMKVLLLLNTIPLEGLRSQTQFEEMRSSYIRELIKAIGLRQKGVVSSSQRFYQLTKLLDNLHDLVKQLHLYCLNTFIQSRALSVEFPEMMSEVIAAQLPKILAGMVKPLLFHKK
Sequence of Thyrotropin-releasing hormone receptor (Homo sapiens) (P34981 whole entry, looked up): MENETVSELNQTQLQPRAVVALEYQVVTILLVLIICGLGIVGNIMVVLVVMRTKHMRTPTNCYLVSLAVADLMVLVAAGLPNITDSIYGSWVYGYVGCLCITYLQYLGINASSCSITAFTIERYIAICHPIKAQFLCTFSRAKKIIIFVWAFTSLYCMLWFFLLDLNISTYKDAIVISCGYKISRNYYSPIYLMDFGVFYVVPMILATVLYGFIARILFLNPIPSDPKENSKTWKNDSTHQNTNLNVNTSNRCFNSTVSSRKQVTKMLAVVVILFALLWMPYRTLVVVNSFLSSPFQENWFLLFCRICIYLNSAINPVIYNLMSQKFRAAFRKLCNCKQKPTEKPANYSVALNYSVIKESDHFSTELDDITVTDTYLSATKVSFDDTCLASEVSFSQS

Regarding `Cc1cccc(S(=O)(=O)O)c1C`, the Potency entry in experiment [1], in [2], in [3], in experiment [4], in [5] and in experiment [6] was “inactive” in each case. Besides, the Potency entry in experiment [7], in [8], in experiment [9] and in experiment [10] was “inactive” each time.

As to `C1CCCC1`, the Potency entry in experiment [1], in experiment [2], in experiment [3], in experiment [4], in experiment [5] and in experiment [6] was “inactive” each time. Besides, the Potency entry in experiment [7], in [8], in experiment [9] and in [10] was “inactive” throughout.

In the case of `CCCC(C)c1ccccc1O` (stereo not given), the Potency entry in [1], in [2], in [3], in experiment [4], in experiment [5] and in experiment [7] was “inactive” each time. Besides, the Potency entry in experiment [8], in experiment [9] and in experiment [10] was “inactive” in each case.

`Nc1c(Cl)cc(Cl)cc1Cl`: the Potency result in [1], in experiment [2], in experiment [3], in experiment [4], in experiment [5] and in [6] was “inactive” throughout. Further, the Potency entry in [7], in experiment [8], in experiment [9] and in experiment [10] was “inactive” throughout.

As to `C/C=C(\C)C(=O)OCc1ccccc1`, the Potency entry in experiment [1], in experiment [2], in [3], in [4], in experiment [5] and in [7] was “inactive” throughout.

Consider `CCCCCOc1ccccc1/C(=C\SC)n1ccnc1`, for which the Potency entry in experiment [1], in experiment [5], in experiment [6], in experiment [7], in [8] and in [9] was “inactive” throughout. The Potency was 3.76 µM (active) in [2], 5.31 µM (active) in [3] and 7.5 µM (active) in experiment [4].

For the molecule `CC(C)(C)NC(=O)[C@@H]1C[C@@H]2CCCC[C@@H]2CN1C[C@@H](O)[C@H](Cc1ccccc1)NC(=O)[C@H](CC(N)=O)NC(=O)c1ccc2ccccc2n1`, the Potency entry in [1] is “inactive”. Also, the Potency in experiment [2] is 49.2 µM (active); in experiment [3], 55.2 µM (active); in experiment [4], 39.1 µM (active); in experiment [10], 19.6 µM (active).

Regarding `CC(C)(C)C(=O)OCOC(=O)[C@@H]1N2C(=O)[C@@H](NC(=O)[C@H](N)c3ccccc3)[C@H]2SC1(C)C`, the Potency result in [1], in experiment [2], in [3], in experiment [4], in experiment [5] and in [6] was “inactive” each time. The Potency entry in [7], in [8], in [9] and in [10] was “inactive” each time.

For `CN(C)[C@@H]1C(=O)C(C(N)=O)=C(O)[C@@]2(O)C(=O)C3=C(O)c4c(O)ccc(Cl)c4[C@@H](O)[C@H]3C[C@@H]12`, the Potency entry in experiment [1], in [2], in experiment [3], in [4], in experiment [5] and in experiment [6] was “inactive” each time. In addition, the Potency entry in [8], in experiment [9] and in experiment [10] was “inactive” each time.

In the case of `CC(=O)SC[C@@H](Cc1ccccc1)C(=O)NCC(=O)OCc1ccccc1`, the Potency result in experiment [1], in [2], in experiment [3], in experiment [4], in experiment [5] and in [7] was “inactive” in each case.

Regarding `Oc1ccc(N=Nc2ccccc2)cc1`, the Potency result in experiment [1], in experiment [3], in [4], in experiment [5], in [7] and in experiment [8] was “inactive” in each case. For the same molecule, the Potency result in experiment [9] is “inactive”. Further, the Potency in experiment [2] was 19.6 µM (active).

`COc1ccc(-c2ccc3cc(C(=O)O)ccc3c2)cc1C12CC3CC(CC(C3)C1)C2`: the Potency entry in experiment [1], in [2], in experiment [3], in experiment [4], in experiment [5] and in experiment [7] was “inactive” throughout. Also, the Potency entry in [8], in experiment [9] and in experiment [10] was “inactive” each time.

On to `NC(=NCCCCCCN=C(N)/N=C(\N)Nc1ccc(Cl)cc1)/N=C(\N)Nc1ccc(Cl)cc1`, for which the Potency result in experiment [1], in experiment [3], in [4] and in [7] was “inactive” each time. Also, the Potency result is “inactive and 55.5 µM (active)” in [2]; 35.3 µM (active) and 48.7 µM (active) and inactive in [6].

For `Cc1onc(-c2ccccc2Cl)c1C(=O)N[C@@H]1C(=O)N2[C@@H]1SC(C)(C)[C@@H]2C(=O)O`, the Potency entry in experiment [1], in [2], in experiment [3], in experiment [4], in experiment [5] and in experiment [6] was “inactive” in each case. Further, the Potency result in experiment [7] was “inactive”.

As for `CO[Si](CCCNc1ccccc1)(OC)OC`, the Potency result in experiment [1], in experiment [2], in experiment [3], in [4], in experiment [5] and in experiment [6] was “inactive” in each case. The Potency result in [7], in [8], in experiment [9] and in experiment [10] was “inactive” each time.

Turning to `NNc1nc(-c2ccc(N)cc2)cs1`, the Potency result in experiment [1], in experiment [2], in experiment [3], in experiment [5], in experiment [6] and in [7] was “inactive” throughout.

With `CN(C)CCCOC1(Cc2ccccc2)CCCCCC1`, the Potency result in experiment [1], in experiment [2], in experiment [3], in experiment [5], in experiment [6] and in experiment [7] was “inactive” throughout. Further, the Potency result in experiment [8] and in experiment [9] was “inactive” throughout.

Consider `Oc1ccc2c(c1)-c1ccccc1C2`, for which the Potency result in [1], in [3], in [4], in experiment [5], in experiment [6] and in experiment [7] was “inactive” in each case. Also, the Potency entry in experiment [8], in experiment [9] and in [10] was “inactive” throughout. In addition, the Potency in experiment [2] is 17.2 µM (active).

As to `Cc1onc(-c2c(Cl)cccc2Cl)c1C(=O)N[C@@H]1C(=O)N2[C@@H]1SC(C)(C)[C@@H]2C(=O)O`, the Potency result in experiment [1], in experiment [2], in [3], in experiment [4], in experiment [5] and in experiment [7] was “inactive” throughout. The Potency result in [8], in [9] and in [10] was “inactive” each time.

As for `NNC(=O)c1cccc(C(=O)NN)c1`, the Potency result in [1], in [2], in experiment [3], in experiment [4], in experiment [5] and in experiment [6] was “inactive” throughout. In addition, the Potency entry in experiment [7], in [8], in experiment [9] and in experiment [10] was “inactive” throughout.

With `Clc1ccc2nsnc2c1NC1=NCCN1`, the Potency entry in experiment [1], in experiment [2], in experiment [3], in experiment [4], in experiment [5] and in [6] was “inactive” throughout. Further, the Potency entry in [7] and in experiment [10] was “inactive” each time.
